Our source for the growth values is PubChem BioAssay (NCI).

Molecules are shown by their SMILES. The panel holds about 83,000 compounds, 20% with a hit somewhere; the sample as a whole holds those more often.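 Each cell line was grown in a 96-well plate and treated with one concentration of compound for 48 hours. Values below 10 were considered active.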 A number with no mark means an inactive call. The source made the active and inactive calls.

Some test systems named below: NCI-H23 lung; NCI-H226 lung; NCI-H322M lung; HOP-62 NSCLC; NCI-H460 lung; HOP-92 NSCLC; NCI-H522 lung; 786-0 renal; COLO 205 colon.
What all share (test): NCI-60 one-dose screen, 48 h (100 = growth as untreated, 0 = no growth, -100 = all killed)
Conditions in all cases: 10 µM unless noted

Turning to `O=C(Oc1c(Cl)c(Cl)c(Cl)c(Cl)c1Cl)C1CCCN1C(=O)OCc1ccccc1` (stereo not drawn), the growth in the experiment with NCI-H23 lung was 33.5%; in the experiment with NCI-H226 lung it was 68.3%; with NCI-H322M lung, 39.9%; in the experiment with HOP-62 NSCLC it was 60.2%; in the experiment with NCI-H460 lung, 13.2%; in the experiment on HOP-92 NSCLC, -0.576% (active). Further, the growth in the experiment with NCI-H522 lung was 12.4%; in the experiment on 786-0 renal it was 67.7%; with COLO 205 colon, 35.9%.

`OC(c1cc2c(Cl)cc(Cl)cc2c2cc(C(F)(F)F)ccc12)C1CCCCN1` (stereo not drawn): the growth in the experiment with NCI-H23 lung is -77.5% (active); in the experiment on NCI-H226 lung it was -66% (active); with NCI-H322M lung it was -69.7% (active); with HOP-62 NSCLC, -90% (active); with NCI-H460 lung, -73.6% (active); with HOP-92 NSCLC, -88.8% (active). The growth in the experiment with NCI-H522 lung is -83.9% (active); in the experiment on 786-0 renal it was -67.6% (active); with COLO 205 colon, -88.3% (active).

Take `Nc1ncnc2c1N=C(c1ccc(F)cc1)CC(c1sc(Cl)nc1Cl)N2` (stereo not drawn): the growth in the experiment on NCI-H23 lung was 92.9%; in the experiment with NCI-H226 lung it was 90.1%; with NCI-H322M lung, 106%; in the experiment with HOP-62 NSCLC it was 105%; in the experiment with NCI-H460 lung it was 101%; in the experiment on HOP-92 NSCLC, 71%. Besides, the figures for the growth in the experiment with NCI-H522 lung, in the experiment with 786-0 renal and with COLO 205 colon were 88.7%, 92.6% and 104%, respectively.

Regarding `CCOC(=O)C(=CNc1ccccc1Cl)C(=O)OCC`, the growth in the experiment on NCI-H23 lung is 103%; with NCI-H226 lung, 122%; in the experiment with NCI-H322M lung, 110%; with HOP-62 NSCLC it was 94.5%; in the experiment on NCI-H460 lung, 103%; in the experiment with HOP-92 NSCLC, 97.2%. Moreover, the figures for the growth in the experiment on NCI-H522 lung, with 786-0 renal and in the experiment with COLO 205 colon were 72%, 87.7% and 129%, respectively.

For the compound `COc1ccc(C(=O)c2cc(C)c(OC)c(C)c2)cc1OC(=O)CCl`, the growth in the experiment with NCI-H23 lung is 29.1%; with NCI-H226 lung, 52.8%; with NCI-H322M lung it was 42.7%; in the experiment on HOP-62 NSCLC, 17.8%; in the experiment on NCI-H460 lung, 6.67% (active); in the experiment on HOP-92 NSCLC, 96.5%. Further, the growth in the experiment with NCI-H522 lung was -40.2% (active); with 786-0 renal, 16.2%; in the experiment on COLO 205 colon, 9.62% (active).

Turning to `Nc1c(C(=O)Nc2cccc(Cl)c2)sc2ncc(Br)cc12`, the growth with NCI-H23 lung is 79.5%; in the experiment on NCI-H226 lung, 83.5%; in the experiment on NCI-H322M lung it was 59.4%; with HOP-62 NSCLC, 75.4%; in the experiment on NCI-H460 lung, 28.8%; with HOP-92 NSCLC, 78.5%. Further, the growth in the experiment with NCI-H522 lung was 65.2%; in the experiment with 786-0 renal, 76.1%; with COLO 205 colon, 85.1%.

Regarding `COc1cc(Nc2ccnc3ccc(Br)cc23)cc(OC)c1OC`, the growth with NCI-H23 lung is 53.8%; in the experiment with NCI-H226 lung, 78.8%; in the experiment on NCI-H322M lung, 63.5%; with HOP-62 NSCLC, 23.2%; in the experiment on NCI-H460 lung it was 7.02% (active); with HOP-92 NSCLC, 49%. The growth was -17.8% (active) in the experiment on NCI-H522 lung and 39% in the experiment on COLO 205 colon.

On to `CCN(CC)CCCC(C)N/C(c1cccc(OC)c1)=c1\c(=O)[nH]n(-c2c3ccccc3nc3ccccc23)c(=O)\c1=C(/NC(C)CCCN(CC)CC)c1cccc(OC)c1` (stereo not drawn), for which the growth with NCI-H23 lung is -26.3% (active); with NCI-H226 lung, -25.2% (active); with NCI-H322M lung, -37.7% (active); in the experiment on HOP-62 NSCLC, -22.5% (active); in the experiment on NCI-H460 lung it was -34.1% (active); in the experiment on HOP-92 NSCLC, -70% (active). The figures for the growth with NCI-H522 lung, with 786-0 renal and with COLO 205 colon were -85.6% (active), 3.27% (active) and -90.1% (active), respectively.

In the case of `COc1c(C(=O)/C=C/c2ccc(C)o2)c(O)cc2occc12`, the growth in the experiment on NCI-H23 lung is 79.5%; in the experiment with NCI-H226 lung it was 75.3%; with NCI-H322M lung, 97.2%; in the experiment on HOP-62 NSCLC, 59.2%; in the experiment with NCI-H460 lung it was 70.1%; in the experiment with HOP-92 NSCLC it was 68%. The growth in the experiment on NCI-H522 lung is 41.8%; with 786-0 renal it was 99.1%; with COLO 205 colon, 104%.

With `Oc1[nH]c2ccc(Cl)cc2c1/C=c1/ccc2c(c1)N=C(c1ccc(F)cc1)N=2`, the growth was 74.5% in the experiment on NCI-H23 lung; 89.9% in the experiment with NCI-H226 lung; 84.1% in the experiment on NCI-H322M lung; 74.5% in the experiment on HOP-62 NSCLC; 74.2% in the experiment with NCI-H460 lung; 34.2% with HOP-92 NSCLC. Besides, the growth was 80.7% in the experiment with NCI-H522 lung, 76% in the experiment with 786-0 renal and 97.6% with COLO 205 colon.

As for `C/C(=N\NC(=S)Nc1ccccc1)c1ccccn1`, the growth is 59.8% with NCI-H23 lung; 21.3% with NCI-H226 lung; 20.9% in the experiment on NCI-H322M lung; 41.4% in the experiment with HOP-62 NSCLC; 17.3% with NCI-H460 lung; 37.1% in the experiment with HOP-92 NSCLC. Moreover, the growth was 12.6% with NCI-H522 lung, 32.6% with 786-0 renal and 25.6% in the experiment with COLO 205 colon.

As for `CN1CCN(Cc2ccc(NC(=O)c3cncc(C#Cc4cnc5cccnn45)c3)cc2C(F)(F)F)CC1`, the growth in the experiment with NCI-H23 lung was -7.84% (active); in the experiment on NCI-H226 lung, -3.9% (active); with NCI-H322M lung, 6.52% (active); in the experiment on HOP-62 NSCLC it was -6.79% (active); in the experiment on NCI-H460 lung, -12.6% (active); in the experiment with HOP-92 NSCLC, -9.42% (active). The growth in the experiment on NCI-H522 lung is -37.1% (active); in the experiment with 786-0 renal it was 6.51% (active); in the experiment on COLO 205 colon it was -48.1% (active).

For the compound `CCN(CC)CCCC(C)Nc1cnc(C(=O)Nc2cccc3ccc(OC)nc23)cn1` (stereo not drawn), the growth is 96.1% in the experiment on NCI-H23 lung; 61.4% in the experiment with NCI-H226 lung; 75.5% in the experiment on NCI-H322M lung; 94.2% in the experiment with HOP-62 NSCLC; 1.05% (active) in the experiment on NCI-H460 lung; 49.5% in the experiment with HOP-92 NSCLC. Moreover, the growth in the experiment on NCI-H522 lung was 5.07% (active); in the experiment on 786-0 renal it was 73.4%; in the experiment with COLO 205 colon, 71.4%.

With `O=C(O)/C=C(\c1nc2ccc([N+](=O)[O-])cc2[nH]1)c1cc(Cl)ccc1O`, the growth in the experiment on NCI-H23 lung is 4.9% (active); in the experiment with NCI-H226 lung, 34.4%; in the experiment with NCI-H322M lung it was 33.6%; with HOP-62 NSCLC, 42.8%; in the experiment with NCI-H460 lung, 14.4%; in the experiment with HOP-92 NSCLC, 8.34% (active). In addition, the values for the growth in the experiment on NCI-H522 lung, with 786-0 renal and in the experiment on COLO 205 colon were 2.47% (active), 44% and 27.5%, respectively.

Turning to `CCc1ccc(Nc2cc(C)c3ccc(O)cc3n2)cc1`, the growth in the experiment on NCI-H23 lung is 90.4%; in the experiment with NCI-H226 lung, 76.7%; in the experiment on NCI-H322M lung, 82.9%; with HOP-62 NSCLC, 88%; in the experiment with NCI-H460 lung, 64.3%; with HOP-92 NSCLC it was 74.4%. Moreover, the growth with NCI-H522 lung is 92.2%; in the experiment on 786-0 renal, 68.1%; in the experiment on COLO 205 colon, -81.3% (active).

As for `Cc1cc(C)c(C#N)c(SCC(=O)c2sc3c(C#N)c(C)cc(C)[n+]3c2[O-])n1`, the growth with NCI-H23 lung is 39.4%; in the experiment with NCI-H226 lung it was 46.3%; in the experiment on NCI-H322M lung, 29%; in the experiment with HOP-62 NSCLC it was 17%; with NCI-H460 lung, 6.25% (active); in the experiment with HOP-92 NSCLC, 51.8%. Also, the growth in the experiment on NCI-H522 lung is -31.1% (active); in the experiment on 786-0 renal, 30.6%; in the experiment with COLO 205 colon it was 5.03% (active).

For the compound `CN(C)c1ccc(Nc2c3ccccc3nc3ccccc23)cc1`, the growth is 16% with NCI-H23 lung; -38.3% (active) in the experiment on NCI-H226 lung; 15.5% in the experiment with NCI-H322M lung; 32.6% with HOP-62 NSCLC; -26.6% (active) with NCI-H460 lung; -7.43% (active) in the experiment with HOP-92 NSCLC. In addition, the growth in the experiment with NCI-H522 lung was 20.4%; with 786-0 renal it was 9.08% (active); in the experiment with COLO 205 colon, -51.7% (active).

For `Cc1n(Cc2ccc3ccccc3n2)cc[n+]1Cc1ccc2ccccc2n1`, the growth in the experiment with NCI-H23 lung is 69.8%; with NCI-H226 lung, 88.1%; in the experiment on NCI-H322M lung it was 103%; in the experiment with HOP-62 NSCLC, 90.6%; in the experiment on NCI-H460 lung, 95%; in the experiment with HOP-92 NSCLC it was 74.5%. The growth in the experiment with NCI-H522 lung is 35.9%; with 786-0 renal, 97.8%; in the experiment on COLO 205 colon it was 33.2%.

With `Cc1cc(C)cc(CCCCCCCCCCCCCCCCCC(=O)O)c1`, the growth in the experiment with NCI-H23 lung is 104%; in the experiment on NCI-H226 lung it was 111%; with NCI-H322M lung it was 110%; in the experiment with HOP-62 NSCLC it was 107%; in the experiment with NCI-H460 lung it was 113%; with HOP-92 NSCLC it was 116%. Moreover, the growth with NCI-H522 lung is 92%; with 786-0 renal, 99.5%; in the experiment with COLO 205 colon it was 113%.

As to `CCN(CC)Cc1cc(Nc2nc(NC3CCC(N(C)C)CC3)c3ccccc3n2)ccc1OC` (stereo not drawn), the growth with NCI-H23 lung is 87.8%; in the experiment with NCI-H226 lung it was 75.5%; in the experiment on NCI-H322M lung it was 76.5%; in the experiment with HOP-62 NSCLC, 79.4%; in the experiment on NCI-H460 lung, 89.7%; in the experiment on HOP-92 NSCLC it was 25.3%. In addition, the results for the growth with NCI-H522 lung, in the experiment with 786-0 renal and in the experiment on COLO 205 colon were 44%, 97.8% and 12%, respectively.

Take `Cn1nc(C(F)(F)F)cc1-c1cc(Cl)c(OCc2ccc(Cl)cc2)c(-c2ccc(Cl)c(C(F)(F)F)c2)c1O`: the growth is 4.69% (active) with NCI-H23 lung; -13.3% (active) in the experiment on NCI-H226 lung; 9.05% (active) in the experiment on NCI-H322M lung; -28.6% (active) in the experiment with HOP-62 NSCLC; 0.354% (active) in the experiment with NCI-H460 lung; -25.8% (active) in the experiment on HOP-92 NSCLC. For the same compound, the growth in the experiment on NCI-H522 lung was 1.3% (active); in the experiment with 786-0 renal it was -4.08% (active); with COLO 205 colon, -78.6% (active).
